Screening data as filed in PubChem.
BAZ2B block – blocks human BAZ2B. Q9UIF8. AlphaScreen BAZ2B-H3K14Ac peptide displacement. Potency, µM (series often up to 114 µM), actives largely listed as inhibitors. 360,000 tested, 4.4% active. AID 504333; further: nearly all actives have a fitted effect of over 60% in size
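Multi-concentration screen (max 110 uM) measuring displacement of acetylated histone H3 peptide from BAZ2B by AlphaScreen, using 50 nM protein, 50 nM peptide and 10 ug/mL streptavidin donor plus Ni-chelate acceptor beads.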
Six1-Eya2 blk – blocks human Six1 binding to Eya2 | Q15475+O00167 | 360,000 tested, 0.56% active | activity change, % (test concentration not listed) | AlphaScreen GST-Six1/His-Eya2 binding, biochemical; stronger effect = lower value; in the data active means activity change below about -65%; inconclusive means mostly about -30% to -63%
Target sequence (O00167 whole entry, looked up): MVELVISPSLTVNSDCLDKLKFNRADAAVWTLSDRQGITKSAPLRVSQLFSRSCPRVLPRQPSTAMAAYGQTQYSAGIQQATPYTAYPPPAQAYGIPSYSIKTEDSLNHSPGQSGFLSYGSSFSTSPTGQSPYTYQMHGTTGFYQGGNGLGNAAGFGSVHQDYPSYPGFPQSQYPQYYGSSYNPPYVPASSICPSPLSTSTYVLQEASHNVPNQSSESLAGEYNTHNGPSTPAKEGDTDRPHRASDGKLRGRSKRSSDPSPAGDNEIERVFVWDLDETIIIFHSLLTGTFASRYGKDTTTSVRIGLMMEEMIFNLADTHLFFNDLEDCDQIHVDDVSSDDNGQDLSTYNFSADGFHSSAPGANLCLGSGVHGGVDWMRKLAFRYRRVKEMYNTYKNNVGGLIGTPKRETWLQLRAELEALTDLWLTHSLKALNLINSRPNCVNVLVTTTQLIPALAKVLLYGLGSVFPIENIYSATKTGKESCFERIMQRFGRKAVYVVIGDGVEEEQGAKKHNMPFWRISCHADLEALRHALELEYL
Target sequence (Q15475 whole entry, looked up): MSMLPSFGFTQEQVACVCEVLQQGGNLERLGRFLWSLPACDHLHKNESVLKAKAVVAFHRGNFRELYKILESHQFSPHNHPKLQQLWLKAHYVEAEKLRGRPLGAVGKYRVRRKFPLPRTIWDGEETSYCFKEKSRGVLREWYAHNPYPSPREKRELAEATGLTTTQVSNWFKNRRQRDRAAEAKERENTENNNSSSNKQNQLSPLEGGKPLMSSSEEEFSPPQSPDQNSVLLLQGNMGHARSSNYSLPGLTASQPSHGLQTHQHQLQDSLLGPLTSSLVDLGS
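Six1/Eya2 binding was read as AlphaScreen signal after compounds were pinned into GST-Six1 plus His-tagged Eya2 (5X stock 250/500 nM) in pH 8.0 Tris/NaCl/TCEP buffer, beads added, then incubated 1 h, 37 C, dark.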
HP1b chromo inh – blocks HP1-beta chromodomain binding to methylated histone tails | P83916 | AlphaScreen HP1-beta / biotin-H3K9me3 peptide binding | Potency, µM (series often up to 114 µM), hits mostly inhibitors | 390,000 tested, 0.56% active | AID 540317; further: nearly all actives have a fitted effect of over 70% in size
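HP1-beta protein (50 nM final) preincubated 30 min at room temperature with biotinylated H3(1-18)K9me3 peptide (50 nM) in PBS pH 7.4, 0.01% Tween-20, then compound added for 30 min. AlphaScreen streptavidin donor/nickel chelate acceptor beads (10 ug/mL final), 30 min dark, luminescence read.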
G9a inh – blocks human histone lysine methyltransferase G9a | Q96KQ7 | Potency, µM (titrated, usually from 102 µM), usual class: inhibitors | G9a H3K9 monomethylation, AlphaScreen, 2 h | 350,000 tested, 8.8% active; further: nearly all actives have a fitted effect of over 75% in size
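G9a (20 nM) preincubated 15 min RT with compounds, then 500 nM biotinylated H3K9 peptide and 20 uM SAM added; 2 h RT reaction. Monomethyl-H3K9 product detected by AlphaScreen with anti-H3K9me1 antibody, streptavidin donor and anti-rabbit IgG acceptor beads.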
JMJD2A Tudor inh – blocks the human JMJD2A Tudor domain; AID 504339; Potency, µM (highest dose often 114 µM), actives largely listed as inhibitors; AlphaScreen JMJD2A-Tudor / H3K4me3 peptide binding; 390,000 tested, 4.4% active; O75164; further: nearly all actives have a fitted effect of over 50% in size
CtBP-E1A blk – blocks the CtBP interaction with E1A. 340,000 tested, 0.49% active. activity change, % (no concentration beside the values). AlphaScreen GST-E1A/His-CtBP binding, 1536-well; stronger effect = lower value; in the data active means activity change below about -65%; inconclusive means mostly about -30% to -63%
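AlphaScreen with 125 nM GST-E1A and 125 nM His-CtBP (5X stocks) in Tris pH 8.0, 300 mM NaCl, BSA, Tween 20, TCEP. Compounds preincubated 2 h at 37 deg C, then glutathione donor/nickel acceptor beads added for 1 h at 37 deg C in dark.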
Hits are given with their value; i = inactive; ? = inconclusive; nt = not tested or not shown; ! = not active in a repeat; [ ] = remark or other dose. Most compounds without a hit are left out; they make up all but 10% or so of the library. Unless noted, the call rests on the fitted dose curve; in most records, active means well fitted inhibition curve with a large enough effect; inconclusive means small, poorly fitted or top-dose-only effect; inactive means no such curve, though single readings can be large or run the other way.

SMILES | BAZ2B block | Six1-Eya2 blk | HP1b chromo inh | G9a inh | JMJD2A Tudor inh | CtBP-E1A blk
CCCc1cc2c(=O)c(-c3cscn3)c(C(=O)OCC)oc2cc1O | nt | i | i | ? | i | i
O=C(NNc1c2ccccc2nc2ccccc12)c1ccc(Cl)cc1 | ? | i | i | 35µM | i | i
CCc1cc2c(cc3c(=O)n(CC(=O)NC(C)c4ccccc4)ncn32)s1 (stereo not given) | i | nt | i | i | 100µM | nt
O=C(O)c1ccccc1Nc1ccc(OC(F)F)cc1 | ? | i | i | i | i | i
C=CCNC(=S)N1CCC(C(=O)c2ccc(F)cc2)CC1 | i | i | i | i | i | i
O=C(C1CCCCN1S(=O)(=O)c1ccccc1)N1CCN(Cc2ccccc2)CC1 (stereo not given) | i | i | i | ? | i | i
COc1ccc(CCNC(=O)c2ccc3c(c2)N(Cc2ccccc2Cl)C(=O)c2ccccc2S3)cc1OC | i | nt | i | i | i | nt
CC(=O)N(C(C)=O)N1C(=O)/C(=C/c2ccc(Cl)cc2)SC1=S | 28.2µM | i | 10µM | 14.1µM | 11.2µM | i
CCSc1cc(C)nc2c(-c3ccc(Cl)cc3)c(C)nn12 | i | i | i | ? | i | i
CC(=NNC(=S)N1CC2CCC(CC2)C1)c1cnccn1 | nt | -92 | ? | nt | 11µM | -94
Cc1ccc(NC(=O)CNCCCN2CCOCC2)cc1S(=O)(=O)N1CCCCC1 | 50.1µM | i | ? | 14.1µM | 17.8µM | i
Cc1ccc(-c2nnc(-c3ccccc3)c(-c3ccccc3)n2)cc1 | i | i | i | ? | i | i
Cc1ccc(-n2c(SCC(=O)N3Cc4ccccc4CC3C(=O)O)nnc2-c2cccnc2)c(C)c1 (stereo not given) | i | i | i | 45µM | i | i
Cc1ccc(NC(=O)CSc2nnc(-c3ccccn3)n2N)c(Br)c1 | 12.6µM | ? | i | i | ? | ?
COc1cc(OC)c2c(-c3ccccc3)cc(=O)oc2c1C(CC(=O)N1CCCC1)c1ccc(N(C)C)cc1 (stereo not given) | nt | nt | ? | nt | 22µM | nt
COc1ccc(S(=O)(=O)N2CCN(Cc3cccc([N+](=O)[O-])c3)CC2)cc1 | nt | i | ? | nt | 20µM | i
O=C(NCC1CCCO1)C1CCN(C2CCN(CCCC3CCCC3)CC2)CC1 (stereo not given) | i | i | i | i | i | i
Cc1cccc(NC(=S)NNC(=S)NCc2ccccc2)c1 | i | i | i | 0.71µM | ? | i
NC(=O)c1sc2nc3c(c(-c4ccc(Cl)cc4)c2c1N)CCCC3 | i | i | i | 11µM | i | ?
O=C(NC(=S)NCc1ccc(Cl)cc1)c1ccco1 | nt | i | i | nt | i | i
CN(C)CCCNCCCNC(=O)c1ccncc1 | i | i | i | ? | i | i
CN(C)/C=C/c1oc2ccc(O)cc2c1[N+](=O)[O-] | 25µM | i | i | 50µM | i | i
CN(C)c1ccc(C(C(=O)NCc2ccccc2)N(Cc2ccco2)C(=O)c2snc(C(N)=O)c2N)cc1 (stereo not given) | ? | i | i | 35µM | ? | i
CN(C)c1ccc(CNc2nc3ccccc3n2C)cc1 | nt | i | nt | nt | nt | i
Nc1nc(CN2CCN(Cc3ccc4c(c3)OCO4)CC2)nc(Nc2ccccc2)n1 | ? | i | i | i[12.7 µM] | ? | i
SMILES | BAZ2B block | Six1-Eya2 blk | HP1b chromo inh | G9a inh | JMJD2A Tudor inh | CtBP-E1A blk
CNC(=O)C1CC(=O)N(CCc2ccccc2)C(=Nc2ccc(OC)cc2)S1 (stereo not given) | i | i | i | i | i | i
CCCCCCCCCCCC(=O)[O][Sn]([CH2]CCC)([CH2]CCC)[O]C(=O)CCCCCCCCCCC | nt | nt | nt | i | nt | nt
Cc1ccc2c(=O)cc(C(=O)Nc3cccc(C(F)(F)F)c3)oc2c1C | i | nt | i | i | i | nt
Cc1cc(C(=O)COc2cccc3cccnc23)c(C)n1C | 11µM | ? | i | 2.8µM | i | ?
Cc1ccc(NC(=O)Cn2c(=O)n(Cc3ccc4c(c3)OCO4)c(=O)c3ccc(C(=O)NC4CCCCC4)cc32)cc1 | nt | nt | i | i | i | nt
COc1cccc(Nc2ncc3nc(CCc4ccccc4)c(=O)n(CCC#N)c3n2)c1 | nt | nt | nt | i[12.7 µM] | nt | nt
C=CCNc1c2c(nc3ncnn13)CC(C)CC2 (stereo not given) | i | i | i | i | i | nt
Cc1cccc(Nc2ncnc3c2cnn3Cc2ccccc2)c1 | ? | i | i | 50µM | ? | nt
COc1ccc(CNc2ccc(Cl)cc2)cc1Cn1ccnc1 | 25.1µM | ? | ? | 35.5µM | 50.1µM | ?
O=C(O)c1ccc(-c2sc(Nc3ccccc3)n[n+]2-c2ccc(F)cc2)cc1 | i | i | i | 40µM | i | i
C/C(CCc1ccccc1)=N\NC(=S)NCCc1ccccc1 | 39.8µM | i | i | ? | ? | ?
O=C1c2[nH]nc(-c3ccccc3)c2C(c2ccccc2)N1c1cccc(C(F)(F)F)c1 (stereo not given) | i | nt | i | i | i | nt
CCOC(=O)c1ccc(-n2c(CN3CCN(CC)CC3)nc3ccc([N+](=O)[O-])cc3c2=O)cc1 | nt | i | i | 56µM | i | i
CNc1cc([N+](=O)[O-])ccc1N/C=C/C(=O)c1cccs1 | 50µM | i | i | ? | ? | i
CCOC(=O)C1CCCN(Cc2nc(N)nc(Nc3ccccc3)n2)C1 (stereo not given) | 35µM | i | i | i[12.7 µM] | 56µM | i
CC(C)(C)NC(=O)[C@@H]1CC[C@@H]2[C@@H]3CC[C@@H]4NC(=O)C=C[C@@]4(C)[C@H]3CC[C@]21C | nt | nt | nt | i[21.5 µM] | nt | nt
CCN(C(=S)Nc1cc(S(=O)(=O)N2CCOCC2)ccc1Cl)c1cccc2ccccc12 | ? | i | i | 1.8µM | i | i
CC(OC(=O)CCc1cc(C(C)(C)C)c(O)c(C(C)(C)C)c1)C(=O)NC1CC1 (stereo not given) | i | i | i | i | i | i
CCOC(=O)C1C(c2ccc(O)c(OC)c2)NC(=O)NC1(O)C(F)(F)F (stereo not given) | ? | i | i | nt | i | i
CC1(C)CC(=O)c2cc(N=C/C(C(=O)c3ccccc3)=C(\O)c3ccccc3)c(=O)oc2C1 | i | i | i | 25µM | ? | nt
CN1CCN(CC(=O)N2CCn3c4c(c5cc(C6CCCCC6)ccc53)CCCC42)CC1 (stereo not given) | 35µM | i | ? | ? | 40µM | i
O=C(C[C@H]1C[C@H](C(=O)N2CCOCC2)[C@@]2(CCC3CCCC3)c3[nH]c4cc(-c5ccco5)ccc4c3CCN2C1=O)NCCN1CCOCC1 | nt | i | ? | nt | i | i
COc1ccccc1CNC(=O)c1cccc(Nc2nc3ccccc3n3nnnc23)c1 | i | nt | i | i | i | nt
COc1ccccc1C1Nc2cccc3cccc(c23)N1 | 50µM | i | ? | ? | 50µM | i
CCOC(=O)C1Nc2ccccc2C2C(O)C(O)CC12 (stereo not given) | nt | i | i | nt | 50.1µM | i
COc1ccc(N2CCN(CCC(O)c3ccc4ccccc4c3)CC2)cc1 (stereo not given) | i | ? | ? | 39.8µM | 50.1µM | nt
COC(=O)c1cn(C)c2ccc(S(=O)(=O)N3CCCC3)cc2c1=O | ? | i | i | 50.1µM | i | i
CC(C)(C)N1C(=O)Cc2c1nc(N)c1c(N)nc(N3CCCCC3CO)c(C#N)c21 (stereo not given) | 39.8µM | i | ? | 7.94µM | 50.1µM | i
